Measurements reported in PubChem BioAssay (Tox21).
Inconclusive results are not listed. A call without a number means that no potency is given here. Calls of active or inactive are those of the source. Calls follow the shape of the dose curve; as a rule, active = well fitted cell-killing curve with a large enough effect in the repeat runs; inconclusive = weak or mixed curves, or effect the other way; inactive = flat fitted curve, though single readings scatter.

Experiments:
[1] = cAMP Responsive Elements (CRE) small molecule antagonists, cell-based qHTS assay: qHTS cell viability counter screen (AID 2060913); conditions: CRE-bla HEK293T viability, CellTiter-Glo luminescence, 5 h; series mostly up to 92.4 µM; also: nearly all actives have a fitted effect of over 40% in size
How it was run: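 Viability of NKH477-stimulated (0.25 uM final) CRE-bla HEK293T cells is measured by CellTiter-Glo luminescence following 3 hrs compound exposure at 37 C.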

[2] = cAMP Responsive Elements (CRE) small molecule agonists, cell-based qHTS assay: qHTS cell viability counter screen (AID 2060914); conditions: CRE-bla HEK293T viability, CellTiter-Glo luminescence, 5 h; series mostly up to 92.4 µM;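 also: viability read after 3 h of compound exposure; nearly all actives have a fitted effect of over 50% in size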
How it was run: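 CRE-bla HEK 293T cells, plated 18 h at 37 °C, were exposed to compounds for 3 h at 37 °C/5% CO2. Viability was then measured in the same wells by CellTiter-Glo luminescence after 30 min at room temperature.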

| SMILES | Potency [1] | Potency [2] |
| --- | --- | --- |
| Cc1cccc(C)c1OCC(C)N (stereo not given) | inactive | inactive |
| C=CC(C)CCCC(C)(C)O (stereo not given) | inactive | inactive |
| c1ccc2c(c1)CCc1ccccc1N2 | inactive | inactive |
| CC(=O)c1ccc2c(c1)N(CCCN(C)C)c1ccccc1S2 | inactive | inactive |
| Cc1ccc([N+](=O)[O-])c(N)c1 | inactive | inactive |
| O=C1NC2CCCCN2C12CCN(CCCN1c3ccccc3CCc3ccc(Cl)cc31)CC2 (stereo not given) | inactive | inactive |
| Cc1nc(C)nc(N2C[C@@H](C)N(c3ccnc([C@@H](C)O)n3)[C@@H](C)C2)n1 | inactive | inactive |
| COC(=O)CCCC(=O)O | inactive | inactive |
| CCOc1ccc(NC(=O)CC(C)O)cc1 (stereo not given) | inactive | inactive |
| CCOc1ccc(NC(N)=O)cc1 | inactive | inactive |
| CN(C)C/C=C(/c1ccc(Br)cc1)c1cccnc1 | inactive | inactive |
| O=C(OC1C[C@H]2CC[C@@H](C1)[N+]21CCCC1)C(O)(c1ccccc1)c1ccccc1 (stereo not given in full) | inactive | inactive |
| Cc1ccc(C)c(N)c1 | inactive | inactive |
| CCCCCCC=O | inactive | inactive |
| CN(C)CCN(Cc1ccsc1)c1ccccn1 | inactive | inactive |
| CC(C)C(=O)Nc1cccc(C(F)(F)F)c1 | inactive | inactive |
| CCCCOc1cc(C(=O)NCCN(CC)CC)c2ccccc2n1 | inactive | inactive |
| CSCCC=O | inactive | inactive |
| CC(C)c1ccc2oc3nc(N)c(C(=O)O)cc3c(=O)c2c1 | inactive | inactive |
| CC(C)(C)c1cc(CO)cc(C(C)(C)C)c1O | inactive | inactive |
